# From PubChem BioAssay AID602358 (National Center for Advancing Translational Sciences (NCATS), 2012)
# Inconclusive results are not listed. Calls of active or inactive are those of the source. The call rests on the fitted dose curve; in most records, active means well fitted inhibition curve with a large enough effect; inconclusive means small, poorly fitted or top-dose-only effect; inactive means flat fitted curve, though single readings scatter.
# Target: Luciferin 4-monooxygenase (Photinus pyralis) (UniProt P08659)
# Experiment: FLuc inhibitory activity for the follow-up compounds in a biochemical assay with Km concentrations of substrate and 500microM CoASH
# Conditions: purified FLuc, Km substrates + 500 uM CoASH, luminescence; series mostly up to 57.5 µM
# Source text: NCGC Assay Overview: Firefly (Photinus pyralis) luciferase is one of the most commonly used transcriptional reporters. It is considered one of the more dynamically responsive reporters - that is, responsive to changes in reporter transcription - as it requires no post-translational modifications and is enzymatically active directly after protein synthesis (Wood, 1998). With no endogenous expression in mammalian cells and without the requirement of external excitation, it offers very little background signal, thus generally providing excellent signal to background for most assays. Previous profiling work to determine the prevalence of compounds that affect FLuc enzymatic activity (PubChem AID 411) identified that ~3% of the MLSMR library (then at ~72K) inhibited FLuc. […] Of the compounds identified in this profile that inhibited FLuc, 151 compounds were selected for further analysis, in an effort to better understand their mode of inhibiting FLuc. The assay described here was to determine the activity of the compounds in an FLuc assay that contained KM concentrations of substrates and 500uM CoASH.
# NCGC Assay Protocol Summary: Reagents: 50mM Tris acetate, pH 7.5; 10mM Mg acetate; 10uM D-luciferin (Sigma #L9504); 10uM ATP; 0.01% Tween-20; 0.05% BSA; 10nM P. pyralis luciferase (Sigma #L9506); 500 uM CoASH Control compounds used were two known firefly luciferase inhibitors (3-(5-(3-chlorophenyl)-1,2,4-oxadiazol-3-yl)benzoic acid and 5-(2-fluorophenyl)-3-phenyl-1,2,4-oxadiazole), and DMSO. Three microliters containing firefly luciferase substrates in buffer (final concentrations: 50mM Tris acetate, pH 7.5, 10mM Mg acetate, 0.01% Tween-20, 0.05% BSA, 10uM D-luciferin, 10uM ATP, and 500 uM CoASH) are dispensed into each well of a Greiner white, solid-bottom 1536-well format plate using a flying reagent dispenser (FRD). These assay plates were then treated with 23nL of compound or DMSO using a Kalypsys pin tool, which allows for delivery of a 12-point intraplate titration of each compound to the assay plate (quantitative HTS), with a final compound concentrations ranging from approximately ~60uM to 0.3nM. One microliter of firefly luciferase in 500mM Tris-acetate buffer was then delivered by FRD to each well for a final enzyme concentration of 10nM. Luciferase activity was then measured using a ViewLux CCD imager (PerkinElmer), with an average exposure time of 2-30 seconds (2X binning, medium/high gain).
# Chain of Luciferin 4-monooxygenase (Photinus pyralis) (P08659 whole entry, looked up): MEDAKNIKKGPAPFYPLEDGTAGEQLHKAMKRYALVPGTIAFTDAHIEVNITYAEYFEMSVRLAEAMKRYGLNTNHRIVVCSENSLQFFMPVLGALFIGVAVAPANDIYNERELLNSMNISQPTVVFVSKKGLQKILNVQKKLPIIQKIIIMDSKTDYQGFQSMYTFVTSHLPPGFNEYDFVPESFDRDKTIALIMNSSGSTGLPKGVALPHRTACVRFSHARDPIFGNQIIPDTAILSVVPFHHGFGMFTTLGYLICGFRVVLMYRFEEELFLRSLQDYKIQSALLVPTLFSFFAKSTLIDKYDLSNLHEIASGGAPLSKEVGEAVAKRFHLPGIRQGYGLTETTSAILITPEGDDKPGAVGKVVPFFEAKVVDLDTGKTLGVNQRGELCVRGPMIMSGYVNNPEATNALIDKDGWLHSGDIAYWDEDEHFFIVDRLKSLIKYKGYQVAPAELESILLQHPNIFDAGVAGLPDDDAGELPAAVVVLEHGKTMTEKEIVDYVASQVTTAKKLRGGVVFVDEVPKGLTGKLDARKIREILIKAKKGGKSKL
row,Compound,Potency
1,O=C(O)c1cccc(NC(=O)c2ccc(Cl)c(S(=O)(=O)N3CCCCCC3)c2)c1,2.91 µM (active)
2,Cc1c(NC(=O)c2cc(-n3cnnc3)ccc2Cl)cccc1-c1nc2ccccc2s1,0.231 µM (active)
3,COc1ccc2nc(NC(=O)Cc3cccs3)sc2c1,5.8 µM (active)
4,Nc1ccc(-c2nc3cc(N)ccc3s2)cc1,0.259 µM (active)
5,COc1ccc2nc(NC(=O)c3nc(S(=O)(=O)Cc4ccc(C)cc4)ncc3Cl)sc2c1,2.06 µM (active)
6,O=C(Nc1ccccc1C(=O)O)c1cccc(NC(=O)c2ccccc2Br)c1,14.6 µM (active)
7,COc1ccc(C(=O)Nc2ccccc2C(=O)Nc2ccc(C(=O)O)cc2)cc1,0.517 µM (active)
8,NC(=O)Cc1ccc2sc(-c3ccccc3)nc2c1,1.63 µM (active)
9,COc1ccc(-c2cccc(C(=O)Nc3cccc(C(=O)O)c3)c2)cc1,13 µM (active)
10,COc1ccc2nc(NC(=O)c3ccc(S(=O)(=O)N4CCCC(C)C4)cc3)sc2c1 (stereo not given),inactive
11,CN(C)S(=O)(=O)c1ccc(C(=O)Nc2ccccc2C(=O)O)cc1,9.19 µM (active)
12,c1ccc2sc(-c3ccc4c(c3)OCO4)nc2c1,0.103 µM (active)
13,Cc1cccc(C(=O)Nc2ccccc2C(=O)Nc2ccc(C(=O)O)cc2)c1,5.8 µM (active)
14,COc1ccc2nc(NC(=O)c3ccc(NS(=O)(=O)c4cccs4)cc3)sc2c1,2.59 µM (active)
15,O=C(Nc1ccccc1C(=O)O)c1ccc(NC(=O)C2CCCCC2)cc1,5.17 µM (active)
16,COc1ccc2nc(NC(=O)c3ccc4ncsc4c3)sc2c1,0.651 µM (active)
17,O=C(O)c1ccc(NC(=O)c2ccccc2NC(=O)c2ccccc2Br)cc1,16.3 µM (active)
18,Nc1cccc(-c2nc3ccc(N)cc3s2)c1,0.146 µM (active)
19,COc1ccccc1C(=O)Nc1ccc(C(=O)Nc2ccccc2C(=O)O)cc1,20.6 µM (active)
20,Cc1cccc(NS(=O)(=O)c2cccc(C(=O)Nc3cccc(C(=O)O)c3)c2)c1,inactive

row,Compound,Potency
1,Nc1ccccc1C(=O)Nc1cccc(C(=O)O)c1,18.3 µM (active)
2,Cc1ccccc1C(=O)Nc1cccc(C(=O)Nc2ccccc2C(=O)O)c1,16.3 µM (active)
3,CCCC(=O)Nc1nc2ccc(OCC)cc2s1,10.3 µM (active)
4,Cn1c(N/N=C/c2cc3ccccc3nc2Cl)nc2ccccc21,0.0231 µM (active)
5,Cc1ccc(C(=O)Nc2ccccc2C(=O)O)cc1S(=O)(=O)N1CCCCCC1,0.919 µM (active)
6,Oc1ccc(-c2nc3ccccc3s2)c(O)c1,1.83 µM (active)
7,CN=c1scc(-c2ccccc2F)n1/N=C/c1ccc[nH]1,0.0163 µM (active)
8,O=C(Nc1ccccc1C(=O)O)c1ccccc1,23.1 µM (active)
9,Cc1ccc2nc(-c3ccc(NC(=O)CN4CCN(C(=O)c5ccco5)CC4)cc3)sc2c1,3.66 µM (active)
10,COc1ccc(-c2nc3ccccc3s2)cc1NC(=O)c1ccc(F)cc1,inactive
11,COc1ccc2nc(NC(=O)c3cccc(S(=O)(=O)N4CCOCC4)c3)sc2c1,14.6 µM (active)
12,COc1ccc(NS(=O)(=O)c2cccc(C(=O)Nc3ccccc3C(=O)O)c2)cc1,inactive
13,O=C(Nc1c(Cl)cc(Cl)cc1-c1nc2ccccc2s1)c1ccc(Br)o1,inactive
14,O=C(O)c1ccccc1NC(=O)c1ccccc1Nc1ccccc1,9.19 µM (active)
15,O=C(COC(=O)c1ccccc1[N+](=O)[O-])c1ccc2c(c1)OCO2,0.0023 µM (active)
16,Cc1c(NS(C)(=O)=O)cccc1-c1nc2ccccc2s1,3.66 µM (active)
17,COc1ccc2nc(NC(=O)c3cccs3)sc2c1,13 µM (active)
18,Cc1ccc(C(=O)O/N=C(\N)c2ccccn2)c(Cl)c1,0.0046 µM (active)
19,Cc1ccc(NS(=O)(=O)c2ccc(Cl)c(C(=O)Nc3cccc(C(=O)O)c3)c2)cc1,inactive
20,O=C(Nc1cccc(-c2nc3ccccc3s2)c1)C1=COCCO1,7.3 µM (active)
